The source of these data is PubChem BioAssay AID1117283 (Broad Institute, 2014).

Measured potencies and affinities stand elsewhere. Calls of active or inactive are those of the source.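 Rule for the calls: active = fluorescent signal decreased by at least 40%; inconclusive = no clear call, values can overlap the other calls; inactive = the rest, including activity opposite to the expected direction.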

This experiment is described as follows: fibronectin fibrillogenesis inhibitors in fibroblasts, dose response, AH1F cells, Alexa488-fibronectin fluorescence, cherry-pick, set 2 (AID 1117283).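 Note: AH1F fibroblasts given Alexa488-labelled fibronectin at 24 nM final.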 The note with it: Alexa488-fibronectin deposition fluorescence, overnight; series mostly up to 35 µM.
For the compound `C[C@H](CO)N1C[C@H](C)[C@H](CN(C)Cc2ccc(-c3ccccc3)cc2)Oc2ccc(NC(=O)C3CCCCC3)cc2C1=O`, the call was inactive.

Turning to `C[C@@H]1CN([C@H](C)CO)C(=O)c2cccc(NC(=O)Nc3ccc(C(F)(F)F)cc3)c2O[C@@H]1CN(C)C(=O)Nc1cccc2ccccc12`, the result was inactive.

`COC(=O)c1cn(CC(=O)NCc2ccco2)c2ccccc12`: the outcome was inactive.

With `C[C@@H]1CN([C@H](C)CO)C(=O)c2cc(-c3ccccc3)cnc2O[C@H]1CN(C)Cc1ccccc1`, the call was inactive.

For `CN1CCN(C(=O)c2cccc(-c3cnc4cnc(-c5ccccc5Oc5ccccc5)cn34)c2)CC1`, the compound was classed as inactive.

As to `COCC(=O)Nc1ccc2c(c1)C(=O)N(C)[C@@H]1CC[C@H](CC(=O)NCc3ccccc3Cl)O[C@@H]1CO2`, the compound was classed as inactive.

For the compound `O=C(c1cccnc1)N1C[C@H]2[C@@H](c3ccccc31)[C@@H](CO)N2CC1CCCC1`, the outcome was inactive.

`C[C@H]1CN([C@@H](C)CO)C(=O)c2cc(-c3ccccc3)cnc2O[C@@H]1CN(C)C(=O)c1cccc(F)c1`: the compound was called inactive.

As for `C[C@H](CO)N1C[C@H](C)[C@H](CN(C)Cc2ccccc2)Oc2ncc(-c3ccccc3)cc2C1=O`, the compound was classed as inactive.

Take `Cc1ccc(O)c(-c2cc(-c3cccc(Br)c3)n[nH]2)c1`: the compound was classed as inactive.

With `COc1ccc(CN(C2CCCC2)S(=O)(=O)c2ccc(-n3cnnn3)cc2)cc1OC`, the call was inactive.

As to `C[C@H](O)C#Cc1ccc2c(c1)O[C@@H](CN(C)C)[C@H](C)CN([C@@H](C)CO)S2(=O)=O`, the call was inactive.

As for `CO[C@H]1CN(C)C(=O)c2cc(NC(=O)Nc3cc(Cl)cc(Cl)c3)ccc2OC[C@H](C)NC[C@H]1C`, the result was inactive.

For the compound `C[C@@H]1CN([C@H](C)CO)C(=O)c2cc(NC(=O)CCCN(C)C)ccc2O[C@H]1CN(C)Cc1ccc(-c2ccccc2)cc1`, the compound was called inactive.

Consider `C[C@@H]1CN([C@H](C)CO)C(=O)c2cc(NC(=O)CCCN(C)C)ccc2O[C@@H]1CN(C)Cc1ccc(-c2ccccc2)cc1`, for which the compound was classed as inactive.

As to `Cc1ccccc1S(=O)(=O)N1CC[C@H]2[C@H](CO)Nc3ccc(-c4ccc(C#N)cc4)cc3[C@H]21`, the compound was called inactive.

Turning to `Cc1ccc(-c2nc3ncccc3o2)cc1NC(=O)c1ccco1`, the call was inactive.

Consider `Cc1cccc(NC(=O)c2ccc(S(=O)(=O)N3CCCCC3)cc2)n1`, for which the outcome was inactive.

With `CCN(Cc1ccncc1)C(=O)c1ccc2c(c1)S(=O)(=O)c1ccccc1C2=O`, the outcome was inactive.

Regarding `COCC(=O)Nc1ccc2c(c1)C(=O)N(C)[C@H]1CC[C@H](CC(=O)NCc3ccccc3Cl)O[C@@H]1CO2`, the call was inactive.

`CCCc1cc(C(=O)OC)c(NC(=O)CCC(=O)O)s1`: the compound was classed as inactive.

As to `N#C[C@@H]1[C@H](c2ccccc2C2=CCCCC2)[C@@H](CO)N1S(=O)(=O)c1ccccc1`, the compound was classed as inactive.

On to `O=C(C[C@@H]1C[C@@H]2c3cc(NC(=O)c4ccc5c(c4)OCO5)ccc3O[C@@H]2[C@@H](CO)O1)NCc1ccc(Oc2ccccc2)cc1`, for which the result was inactive.

For the compound `C[C@H]1CN([C@@H](C)CO)C(=O)c2cc(-c3ccccc3)cnc2O[C@H]1CN(C)C(=O)c1cccc(F)c1`, the call was inactive.

As for `O=S(=O)(c1ccccc1F)N1CC[C@@H]2[C@@H](CO)Nc3ccc(-c4cccc(F)c4)cc3[C@@H]21`, the outcome was inactive.

Consider `CO[C@@H]1CN(C)C(=O)c2ccc(NC(=O)c3ccc(-c4ccccc4)cc3)cc2OC[C@H](C)NC[C@@H]1C`, for which the outcome was inactive.

Regarding `Cc1cc(C)n2ncc(C(=O)NCc3ccc(Cl)cc3)c2n1`, the compound was called inactive.

Take `COc1cccc(-c2ccc3c(c2)[C@@H]2[C@@H](CCN2S(=O)(=O)c2cccc(OC)c2)[C@@H](CO)N3)c1`: the outcome was inactive.

Regarding `C[C@H]1CN([C@@H](C)CO)C(=O)c2cccc(NC(=O)Nc3ccc(C(F)(F)F)cc3)c2O[C@H]1CN(C)C(=O)Nc1cccc2ccccc12`, the compound was called inactive.

Take `CCOC(=O)c1nnn(-c2ccc(OC)cc2)c1N`: the compound was classed as inactive.

In the case of `COCC(=O)Nc1ccc2c(c1)C(=O)N(C)[C@@H]1CC[C@@H](CC(=O)NCc3ccccc3Cl)O[C@H]1CO2`, the result was inactive.

In the case of `Cc1ccc(S(=O)(=O)N2CC[C@@H]3[C@@H](CO)Nc4ccc(-c5cccc(C(=O)N(C)C)c5)cc4[C@@H]32)cc1`, the compound was classed as inactive.

Turning to `O=S(=O)(c1ccccc1F)N1CC[C@H]2[C@H](CO)Nc3ccc(-c4cccc(F)c4)cc3[C@H]21`, the result was inactive.

As for `CC(C)(C)c1cc(Cl)c(O)c(NC(=S)NC(=O)c2cccnc2)c1`, the compound was classed as inactive.

As to `CO[C@H]1CN(C)C(=O)c2ccc(NC(=O)c3ccc(-c4ccccc4)cc3)cc2OC[C@H](C)NC[C@@H]1C`, the compound was classed as inactive.

`CSc1ccccc1C(=O)C1CCCN(C(=O)CCc2cccnc2)C1` (stereo unspecified): the compound was classed as inactive.
